Measurements published in article PMC7862700, “An all-to-all approach to the identification of sequence-specific readers for epigenetic DNA modifications on cytosine”.

How the values were obtained:
Assay in all cases: DAPPL (digital affinity profiling via proximity ligation, sequencing); 10 mM Tris-HCl pH 7.5, 50 mM NaCl, 1 mM DTT, 4% glycerol, room temperature, 30 min; GST-TFs on glutathione beads, 16-mer random dsDNA library, 0.1% formaldehyde crosslink after washing; high values mean tight binding
Conditions in all cases: protein: recombinant; tags: N-terminal GST; dsDNA, one strand shown
ERF = molecular target: T1, ERF (Homo sapiens, UniProt P50548 1-548)
T1 sequence: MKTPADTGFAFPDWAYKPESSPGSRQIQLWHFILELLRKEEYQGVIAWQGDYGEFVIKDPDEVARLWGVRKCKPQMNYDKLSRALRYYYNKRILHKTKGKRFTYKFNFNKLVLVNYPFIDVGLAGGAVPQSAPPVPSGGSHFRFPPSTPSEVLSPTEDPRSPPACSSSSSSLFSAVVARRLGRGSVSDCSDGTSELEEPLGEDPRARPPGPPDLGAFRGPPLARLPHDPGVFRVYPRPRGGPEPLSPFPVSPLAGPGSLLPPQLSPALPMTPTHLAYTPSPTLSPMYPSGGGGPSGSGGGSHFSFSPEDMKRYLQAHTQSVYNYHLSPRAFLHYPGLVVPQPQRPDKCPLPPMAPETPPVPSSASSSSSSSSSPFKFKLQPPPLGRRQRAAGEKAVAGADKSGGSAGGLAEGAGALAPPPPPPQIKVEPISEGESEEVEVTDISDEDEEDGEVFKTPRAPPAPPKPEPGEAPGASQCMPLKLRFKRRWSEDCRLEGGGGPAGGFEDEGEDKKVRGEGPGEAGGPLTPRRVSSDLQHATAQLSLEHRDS
Summary of the method: (§1)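 Sequencing on an Illumina NextSeq500 followed washing, crosslinking with 0.1% formaldehyde, proximity ligation (BsaI/T4 ligase, 1 h, 37 °C) and PCR amplification of pools that had been incubated for 30 min at room temperature with 200 nmole of a random double-stranded 16-mer DNA library in Tris/NaCl/DTT/glycerol buffer. Each pool held DNA-barcoded human transcription factors, expressed in yeast as GST fusions and captured on glutathione beads, plus a tag-only sample. Binding signal is a hexamer's read frequency for a factor divided by its frequency in the tag-only sample.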

ETV3L = molecular target: T2, ETV3L (Homo sapiens, UniProt Q6ZN32 1-361)
T2 sequence: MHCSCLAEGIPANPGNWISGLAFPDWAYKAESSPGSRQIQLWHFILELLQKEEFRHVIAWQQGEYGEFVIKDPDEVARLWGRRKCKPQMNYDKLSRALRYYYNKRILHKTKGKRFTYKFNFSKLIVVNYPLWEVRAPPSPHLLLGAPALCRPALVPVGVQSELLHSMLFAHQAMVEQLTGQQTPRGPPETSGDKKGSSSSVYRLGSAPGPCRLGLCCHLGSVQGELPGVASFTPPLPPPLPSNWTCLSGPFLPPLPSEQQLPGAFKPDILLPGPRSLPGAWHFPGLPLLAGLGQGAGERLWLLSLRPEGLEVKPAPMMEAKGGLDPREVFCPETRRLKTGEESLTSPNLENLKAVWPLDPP
Summary of the method: as §1

ETS2 = molecular target: T3, ETS2 (Homo sapiens, UniProt P15036 1-469)
T3 sequence: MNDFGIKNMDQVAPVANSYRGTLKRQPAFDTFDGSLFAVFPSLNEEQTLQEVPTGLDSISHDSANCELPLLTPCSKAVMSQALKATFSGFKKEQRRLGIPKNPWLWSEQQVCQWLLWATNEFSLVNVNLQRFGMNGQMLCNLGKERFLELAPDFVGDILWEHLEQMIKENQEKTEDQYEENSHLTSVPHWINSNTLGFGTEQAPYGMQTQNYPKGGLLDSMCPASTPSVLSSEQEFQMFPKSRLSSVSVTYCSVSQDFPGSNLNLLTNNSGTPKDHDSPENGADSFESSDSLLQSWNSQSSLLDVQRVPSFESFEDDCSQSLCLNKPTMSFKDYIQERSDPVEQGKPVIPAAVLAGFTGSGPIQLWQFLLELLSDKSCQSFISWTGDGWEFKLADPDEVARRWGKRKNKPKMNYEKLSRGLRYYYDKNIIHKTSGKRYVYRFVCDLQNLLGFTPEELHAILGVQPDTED
Summary of the method: as §1

SPDEF = molecular target: T4, SPDEF (Homo sapiens, UniProt O95238 1-335)
T4 sequence: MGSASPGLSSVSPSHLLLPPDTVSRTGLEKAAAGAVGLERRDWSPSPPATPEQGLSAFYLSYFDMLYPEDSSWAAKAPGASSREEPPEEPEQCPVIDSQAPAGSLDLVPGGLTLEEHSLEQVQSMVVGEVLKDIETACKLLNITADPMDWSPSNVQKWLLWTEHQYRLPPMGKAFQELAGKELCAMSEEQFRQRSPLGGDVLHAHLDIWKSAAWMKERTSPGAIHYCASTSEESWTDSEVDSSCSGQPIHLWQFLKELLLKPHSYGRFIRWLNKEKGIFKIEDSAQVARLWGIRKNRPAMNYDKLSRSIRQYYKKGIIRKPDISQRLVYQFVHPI
Summary of the method: as §1

ETV7 = molecular target: T5, ETV7 (Homo sapiens, UniProt Q9Y603 1-341)
T5 sequence: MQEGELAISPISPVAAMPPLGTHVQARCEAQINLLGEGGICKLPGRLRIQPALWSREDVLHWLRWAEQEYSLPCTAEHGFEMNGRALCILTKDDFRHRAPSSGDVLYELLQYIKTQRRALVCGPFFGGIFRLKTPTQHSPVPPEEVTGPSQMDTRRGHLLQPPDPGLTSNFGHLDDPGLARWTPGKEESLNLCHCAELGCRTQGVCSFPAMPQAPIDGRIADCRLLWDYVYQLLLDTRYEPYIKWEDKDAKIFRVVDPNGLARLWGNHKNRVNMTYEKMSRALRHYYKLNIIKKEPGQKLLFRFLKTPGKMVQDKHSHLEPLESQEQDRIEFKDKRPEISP
Summary of the method: as §1

ELF5 = molecular target: T6, ELF5 (Homo sapiens, UniProt Q9UKW6-2 1-255)
T6 sequence: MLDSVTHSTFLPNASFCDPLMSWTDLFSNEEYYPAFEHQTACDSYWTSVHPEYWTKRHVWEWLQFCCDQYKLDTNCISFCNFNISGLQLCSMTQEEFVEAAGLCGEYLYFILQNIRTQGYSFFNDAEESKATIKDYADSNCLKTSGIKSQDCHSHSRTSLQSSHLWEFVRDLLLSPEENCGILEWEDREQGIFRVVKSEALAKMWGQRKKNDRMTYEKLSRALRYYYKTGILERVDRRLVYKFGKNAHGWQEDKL
Summary of the method: as §1

ETV3 = molecular target: T7, ETV3 (Homo sapiens, UniProt P41162-2 1-143)
T7 sequence: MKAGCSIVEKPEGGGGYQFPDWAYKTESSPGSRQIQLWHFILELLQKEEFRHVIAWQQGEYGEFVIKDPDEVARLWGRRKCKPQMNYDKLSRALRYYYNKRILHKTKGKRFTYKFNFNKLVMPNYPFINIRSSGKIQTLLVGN
Summary of the method: as §1

ETV6 = ETV6 (Homo sapiens, UniProt P41212 1-452)
Chain of ETV6 (P41212 whole entry): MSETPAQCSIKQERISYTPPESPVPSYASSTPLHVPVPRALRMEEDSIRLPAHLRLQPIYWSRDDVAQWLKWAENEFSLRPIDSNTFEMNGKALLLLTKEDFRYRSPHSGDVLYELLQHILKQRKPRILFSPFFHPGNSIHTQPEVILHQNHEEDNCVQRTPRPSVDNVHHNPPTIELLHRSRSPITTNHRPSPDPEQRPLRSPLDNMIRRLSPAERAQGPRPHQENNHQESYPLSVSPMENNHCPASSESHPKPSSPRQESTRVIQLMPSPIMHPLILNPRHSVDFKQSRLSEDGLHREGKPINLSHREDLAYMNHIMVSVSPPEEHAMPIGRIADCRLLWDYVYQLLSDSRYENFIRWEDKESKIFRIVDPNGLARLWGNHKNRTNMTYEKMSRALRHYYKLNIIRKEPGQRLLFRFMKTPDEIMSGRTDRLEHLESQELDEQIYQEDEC
Summary of the method: as §1

| Sequence | binding signal (ERF) | binding signal (ETV3L) | binding signal (ETS2) | binding signal (SPDEF) | binding signal (ETV7) | binding signal (ELF5) | binding signal (ETV3) | binding signal (ETV6) |
| --- | --- | --- | --- | --- | --- | --- | --- | --- |
| CCTTTG | 1.24 fold enrichment (6-mer frequency, TF over GST control) | 1.32 fold enrichment (6-mer frequency, TF over GST control) | 1.32 fold enrichment (6-mer frequency, TF over GST control) | 1.22 fold enrichment (6-mer frequency, TF over GST control) | 1.33 fold enrichment (6-mer frequency, TF over GST control) | 1.31 fold enrichment (6-mer frequency, TF over GST control) | 1.34 fold enrichment (6-mer frequency, TF over GST control) | 1.17 fold enrichment (6-mer frequency, TF over GST control) |
| CTCGTG | 1.12 fold enrichment (6-mer frequency, TF over GST control) | 1.01 fold enrichment (6-mer frequency, TF over GST control) | 1.13 fold enrichment (6-mer frequency, TF over GST control) | 1.07 fold enrichment (6-mer frequency, TF over GST control) | 1.12 fold enrichment (6-mer frequency, TF over GST control) | 1.11 fold enrichment (6-mer frequency, TF over GST control) | 1.08 fold enrichment (6-mer frequency, TF over GST control) | 1.02 fold enrichment (6-mer frequency, TF over GST control) |
| TCGATG | 1.08 fold enrichment (6-mer frequency, TF over GST control) | 1.15 fold enrichment (6-mer frequency, TF over GST control) | 1.03 fold enrichment (6-mer frequency, TF over GST control) | 1.07 fold enrichment (6-mer frequency, TF over GST control) | 1.17 fold enrichment (6-mer frequency, TF over GST control) | 1.07 fold enrichment (6-mer frequency, TF over GST control) | 1.1 fold enrichment (6-mer frequency, TF over GST control) | 1.09 fold enrichment (6-mer frequency, TF over GST control) |
| CGATAG | 1.17 fold enrichment (6-mer frequency, TF over GST control) | 1.07 fold enrichment (6-mer frequency, TF over GST control) | 1.07 fold enrichment (6-mer frequency, TF over GST control) | 1.03 fold enrichment (6-mer frequency, TF over GST control) | 1.15 fold enrichment (6-mer frequency, TF over GST control) | 1.02 fold enrichment (6-mer frequency, TF over GST control) | 1.17 fold enrichment (6-mer frequency, TF over GST control) | 1.11 fold enrichment (6-mer frequency, TF over GST control) |
| TGTCCA | 1.09 fold enrichment (6-mer frequency, TF over GST control) | 1.2 fold enrichment (6-mer frequency, TF over GST control) | 1.14 fold enrichment (6-mer frequency, TF over GST control) | 1.13 fold enrichment (6-mer frequency, TF over GST control) | 1.18 fold enrichment (6-mer frequency, TF over GST control) | 1.05 fold enrichment (6-mer frequency, TF over GST control) | 1.13 fold enrichment (6-mer frequency, TF over GST control) | 1.12 fold enrichment (6-mer frequency, TF over GST control) |
| CGTTCA | 1.2 fold enrichment (6-mer frequency, TF over GST control) | 1.25 fold enrichment (6-mer frequency, TF over GST control) | 1.12 fold enrichment (6-mer frequency, TF over GST control) | 1.14 fold enrichment (6-mer frequency, TF over GST control) | 1.07 fold enrichment (6-mer frequency, TF over GST control) | 1.08 fold enrichment (6-mer frequency, TF over GST control) | 1.12 fold enrichment (6-mer frequency, TF over GST control) | 1.19 fold enrichment (6-mer frequency, TF over GST control) |
| TGCGAC | 1.22 fold enrichment (6-mer frequency, TF over GST control) | 1.32 fold enrichment (6-mer frequency, TF over GST control) | 1.19 fold enrichment (6-mer frequency, TF over GST control) | 1.15 fold enrichment (6-mer frequency, TF over GST control) | 1.29 fold enrichment (6-mer frequency, TF over GST control) | 1.2 fold enrichment (6-mer frequency, TF over GST control) | 1.27 fold enrichment (6-mer frequency, TF over GST control) | 1.28 fold enrichment (6-mer frequency, TF over GST control) |
